Screening data (PubChem)
Only some compounds are listed: those with a hit (about 18% of all), similar ones and a draw of the others.
CtBP-E1A inh – blocks the CtBP interaction with E1A. AlphaScreen GST-E1A/His-CtBP binding, 1536-well; stronger effect = lower value. activity change, % (concentration not given with the values). actives 0.49% (n = 340,000). AID 651724; in the data active means activity change below about -65%; inconclusive means mostly about -30% to -63%
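AlphaScreen with 125 nM GST-E1A and 125 nM His-CtBP (5X stocks) in Tris pH 8.0, 300 mM NaCl, BSA, Tween 20, TCEP. Compounds preincubated 2 h at 37 deg C, then glutathione donor/nickel acceptor beads added for 1 h at 37 deg C in dark.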
TDP1 cell noCPT – qHTS for Inhibitors of human tyrosyl-DNA phosphodiesterase 1 (TDP1): qHTS in cells in absence of CPT. DT40 Tdp1-/- hTDP1 cells, no CPT, ATP luminescence, 48 h. Potency, µM (doses to about 46.2 µM), inactives show at the highest dose activity change, negative = growth inhibition, actives largely listed as inhibitors. actives 15% (n = 420,000). AID 686978, 2013; further: potency means the concentration at half of the fitted maximal effect; nearly all actives have a fitted effect of over 55% in size
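Chicken DT40 Tdp1-/- cells complemented with human TDP1, screened without camptothecin (DMSO vehicle only), 400 cells/well. Compounds pin-transferred, cells incubated at 37 °C for at least 48 hr. Growth read as ATP-dependent luminescence (CellTiter-Glo, 30 min at RT).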
Six1-Eya2 inh – blocks human Six1 binding to Eya2; AlphaScreen GST-Six1/His-Eya2 binding, biochemical; stronger effect = lower value; actives 0.56% (n = 360,000); activity change, % (no concentration beside the values); Q15475+O00167; in the data active means activity change below about -65%; inconclusive means mostly about -30% to -63%
Target sequence (O00167 whole entry, looked up): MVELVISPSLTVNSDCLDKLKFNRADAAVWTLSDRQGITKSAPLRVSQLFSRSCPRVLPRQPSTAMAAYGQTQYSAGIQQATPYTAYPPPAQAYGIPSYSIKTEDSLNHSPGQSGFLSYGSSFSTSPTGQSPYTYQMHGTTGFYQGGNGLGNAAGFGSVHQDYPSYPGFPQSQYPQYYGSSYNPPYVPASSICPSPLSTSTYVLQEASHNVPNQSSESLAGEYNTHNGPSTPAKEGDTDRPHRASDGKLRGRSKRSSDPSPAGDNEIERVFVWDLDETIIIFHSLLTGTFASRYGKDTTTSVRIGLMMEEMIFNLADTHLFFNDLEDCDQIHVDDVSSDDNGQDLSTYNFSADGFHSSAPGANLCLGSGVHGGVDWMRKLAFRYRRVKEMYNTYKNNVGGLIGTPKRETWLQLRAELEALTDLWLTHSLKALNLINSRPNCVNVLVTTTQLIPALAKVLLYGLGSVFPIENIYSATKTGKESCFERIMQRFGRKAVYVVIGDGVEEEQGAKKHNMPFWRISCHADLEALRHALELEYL
Target sequence (Q15475 whole entry, looked up): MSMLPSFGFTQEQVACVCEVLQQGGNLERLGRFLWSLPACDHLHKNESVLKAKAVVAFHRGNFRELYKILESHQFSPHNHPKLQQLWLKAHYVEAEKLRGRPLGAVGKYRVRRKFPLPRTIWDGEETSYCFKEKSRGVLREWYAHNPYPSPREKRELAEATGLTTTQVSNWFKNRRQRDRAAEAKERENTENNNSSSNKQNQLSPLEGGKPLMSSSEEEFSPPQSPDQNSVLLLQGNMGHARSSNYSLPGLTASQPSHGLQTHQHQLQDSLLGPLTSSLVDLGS
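Compounds are tested against tagged Six1 and Eya2 proteins bridged by glutathione donor and nickel acceptor beads; after a one-hour incubation at 37 °C without light, AlphaScreen emission is recorded.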
IL1B secr inh – inflammasome signaling inhibition, IL-1 beta readout | activity change, % at 57.5 µM | THP-1 LPS/ATP IL-1B secretion, AlphaLISA, 16 h; stronger effect = lower value | actives 4.7% (n = 360,000) | AID 743279; in the data active means activity change below about -50%; inconclusive means mostly about -30% to -49%
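Secreted IL-1B measured by AlphaLISA bead assay after 16 h compound exposure of THP-1 cells; compounds (final up to 57.5 uM) added 1 h before LPS (250 ng/mL) and ATP (1.25 mM) stimulation; lower signal means less secretion.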
TDP1 block – TDP1 (human) enzyme inhibition; Q9NUW8; recombinant TDP1, AlphaScreen DNA substrate cleavage; Potency, µM (series often up to 130 µM), for the others: at the top dose activity change, negative = inhibition, most hits filed as inhibitors; actives 0.28% (n = 350,000); AID 485290; further: potency means the concentration at half of the fitted maximal effect; nearly all actives have a fitted effect of over 40% in size
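Tdp1 1 nM final; 15 min RT w/ cpd; substrate 15 nM, 5 min; beads 10 ug/ml, 10 min; AlphaScreen read. Neg ctrl: no enzyme.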
DT40 TDP1 CPT – DT40-hTDP1 cell growth loss with CPT; chicken DT40 Tdp1-/-;hTDP1 cells + 20 nM CPT, ATP luminescence, 48 h; Potency, µM (top dose mostly 46.2 µM), for inactives: at the highest dose activity change, negative = growth inhibition, hits mostly inhibitors; actives 12% (n = 420,000); further: potency means the concentration at half of the fitted maximal effect; nearly all actives have a fitted effect of over 55% in size
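Chicken DT40 Tdp1-/- cells stably complemented with human TDP1 were seeded at 400 cells/well in medium containing 20 nM camptothecin, exposed to pin-transferred compounds, and grown at 37 °C for at least 48 hr. Viability was read as ATP luminescence.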
Starred values were filed as active, the others as inactive; [ ] = dose if it differs, or a comment. Unless noted, the call rests on the fitted dose curve; in most records, active means well fitted curve in the direction sought with a large enough effect; inconclusive means small, poorly fitted or top-dose-only effect, or another doubt; inactive means no such curve, though single readings can be large; an effect the other way counts as inactive or inconclusive. On the % scale 0 is the no-effect control and ±100 the full control effect.

What do the screens show for `CC(Oc1ccccc1)C(=O)N1CCc2ccccc2C1` (stereo not drawn)?
CtBP-E1A inh: 10; TDP1 cell noCPT: -1%; Six1-Eya2 inh: 1; IL1B secr inh: 0; TDP1 block: 5%; DT40 TDP1 CPT: inconclusive

How did Fc1ccccc1-c1ccc(/C=N/Nc2nc3ccccc3[nH]2)o1 do in these assays?
TDP1 cell noCPT: inconclusive; Six1-Eya2 inh: 1; IL1B secr inh: 0; TDP1 block: 11%; DT40 TDP1 CPT: inconclusive

Results for Cc1cccc(C(=O)Nc2cc(=O)n(C)c(=O)n2C)c1 ?
CtBP-E1A inh: -5; TDP1 cell noCPT: 4%; Six1-Eya2 inh: 5; IL1B secr inh: -5; TDP1 block: 3%; DT40 TDP1 CPT: -5%

Results for COc1cc(/C=C2/N=C(C3CCCCC3)OC2=O)cc(OC)c1OC ?
CtBP-E1A inh: 5; TDP1 cell noCPT: -19%; Six1-Eya2 inh: 1; IL1B secr inh: -25; TDP1 block: 0%; DT40 TDP1 CPT: -21%

Results for Cc1cccc(N2CCN(C(=O)CCn3c(=O)[nH]c4ccsc4c3=O)CC2C)c1 (stereo not drawn) ?
CtBP-E1A inh: -2; TDP1 cell noCPT: 10µM*; Six1-Eya2 inh: 1; IL1B secr inh: 4; TDP1 block: 2%; DT40 TDP1 CPT: inconclusive

How did COc1ccc(CSCCc2n[nH]c(=S)n2-c2ccccc2)cc1C do in these assays?
CtBP-E1A inh: -2; TDP1 cell noCPT: inconclusive; Six1-Eya2 inh: -16; IL1B secr inh: 31; TDP1 block: 6%; DT40 TDP1 CPT: inconclusive

Results for c1ccc(CSc2ncccn2)cc1 ?
CtBP-E1A inh: 0; TDP1 cell noCPT: -24%; Six1-Eya2 inh: 10; IL1B secr inh: -5; TDP1 block: 3%; DT40 TDP1 CPT: -3%

Results for O=C1/C(=C\c2ccncc2)CCc2ccccc21 ?
CtBP-E1A inh: -6; TDP1 cell noCPT: 15µM*; Six1-Eya2 inh: -4; IL1B secr inh: -98*; TDP1 block: 0%; DT40 TDP1 CPT: 13µM*

What do the screens show for `CCC1(c2ccc(F)cc2)NC(=O)N(CC(=O)Nc2ccc3c(c2)OCCO3)C1=O` (stereo not drawn)?
CtBP-E1A inh: 4; TDP1 cell noCPT: -6%; Six1-Eya2 inh: -2; IL1B secr inh: 6; TDP1 block: 1%; DT40 TDP1 CPT: inconclusive

How did CCCS(=O)(=O)c1c(S(=O)(=O)CCC)c2c(C)cccn2c1C(=O)OC do in these assays?
CtBP-E1A inh: -11; TDP1 cell noCPT: 13µM*; Six1-Eya2 inh: -3; IL1B secr inh: -5; TDP1 block: 3%; DT40 TDP1 CPT: 13µM*

Results for CCCOc1ccc(C(=O)Nc2ccccc2[N+](=O)[O-])cc1 ?
CtBP-E1A inh: inconclusive; TDP1 cell noCPT: -15%; Six1-Eya2 inh: inconclusive; IL1B secr inh: -15; DT40 TDP1 CPT: -19%

Results for CCOc1ccc(CN(C)C(=O)c2cc3ccccc3o2)cc1OC ?
CtBP-E1A inh: 0; TDP1 cell noCPT: inconclusive; Six1-Eya2 inh: 11; IL1B secr inh: 14; DT40 TDP1 CPT: inconclusive

How did CCS(=O)(=O)N1CCN(C(=O)C(c2ccccc2)c2ccccc2)CC1 do in these assays?
CtBP-E1A inh: 0; TDP1 cell noCPT: 4%; Six1-Eya2 inh: 0; IL1B secr inh: -5; TDP1 block: 5%; DT40 TDP1 CPT: 2%

How did Cc1cc(-c2ccc(C)c(S(=O)(=O)N3CCN(c4ccc([N+](=O)[O-])cc4)CC3)c2)on1 do in these assays?
CtBP-E1A inh: 1; TDP1 cell noCPT: inconclusive; Six1-Eya2 inh: -1; IL1B secr inh: 11; TDP1 block: 6%; DT40 TDP1 CPT: inconclusive

What do the screens show for `Cc1cccc(N(C)C(=O)c2cc3cc4ccc(C)cc4nc3o2)c1`?
CtBP-E1A inh: 9; TDP1 cell noCPT: 18µM*; Six1-Eya2 inh: -1; IL1B secr inh: 19; TDP1 block: 5%; DT40 TDP1 CPT: 12µM*

How did Cc1ccc(S(=O)(=O)c2c(C(=O)c3ccccc3)cnc3cc4c(cc23)OCCO4)cc1 do in these assays?
CtBP-E1A inh: -1; TDP1 cell noCPT: 21µM*; Six1-Eya2 inh: -13; IL1B secr inh: -61*; TDP1 block: 3%; DT40 TDP1 CPT: inconclusive

Results for COc1ccc(-c2cc(NC=O)c3ncc(-c4ccc(OC)c(OC)c4)n3c2)cc1 ?
CtBP-E1A inh: -15; TDP1 cell noCPT: 1µM*; Six1-Eya2 inh: -12; IL1B secr inh: -11; DT40 TDP1 CPT: 0.73µM*

What do the screens show for `C#CCNC(=O)C[C@@H]1C[C@@]2(C(=O)OC)CC(C)(C)CC=C2N(CCc2ccc(OC)c(OC)c2)C1=O`?
CtBP-E1A inh: -7; TDP1 cell noCPT: -25%; Six1-Eya2 inh: 0; IL1B secr inh: -3; DT40 TDP1 CPT: inconclusive

Results for O=S(=O)(NCCc1csc(-c2ccc(F)cc2)n1)c1ccc(F)cc1F ?
TDP1 cell noCPT: 21µM*; TDP1 block: -7%; DT40 TDP1 CPT: 16µM*

Results for COc1cc2c(C#CCCCO)c(-c3ccsc3)oc(=O)c2cc1OC ?
TDP1 cell noCPT: 9.2µM*; Six1-Eya2 inh: -16; IL1B secr inh: -21; TDP1 block: 3%; DT40 TDP1 CPT: 23µM*

What do the screens show for `CCCCN(CCCC)CCNC(=O)c1cc(-c2cccnc2)nc2ccc(S(=O)(=O)N3CCC(C)CC3)cc12`?
TDP1 cell noCPT: -2%; TDP1 block: -3%; DT40 TDP1 CPT: 3.7µM*

Results for O=C(NCC(c1ccco1)S(=O)(=O)c1cccs1)c1ccc(F)c(F)c1 (stereo not drawn) ?
TDP1 cell noCPT: 16µM*; TDP1 block: 0%; DT40 TDP1 CPT: 13µM*

Results for CC(=O)N1CCc2cc(Br)cc(S(=O)(=O)CCC(=O)N3CCN(c4cccc(C)c4C)CC3)c21 ?
TDP1 cell noCPT: inconclusive; TDP1 block: 0%; DT40 TDP1 CPT: 16µM*

Results for Cc1nn(CC(=O)OCC(=O)NCCc2ccc(F)cc2)c(C)c1[N+](=O)[O-] ?
CtBP-E1A inh: 8; TDP1 cell noCPT: 18%; Six1-Eya2 inh: 9; IL1B secr inh: 19; TDP1 block: 0%; DT40 TDP1 CPT: -1%

Results for CCC(=O)N1CCc2cc(Br)cc(S(=O)(=O)CCC(=O)Nc3ccc(C)c(C)c3)c21 ?
TDP1 cell noCPT: 1%; TDP1 block: 5%; DT40 TDP1 CPT: 12%

Results for Cc1cc(N2CCCC2)ccc1/C=C1/C(=O)N(C)C(=S)N1C ?
CtBP-E1A inh: -23; TDP1 cell noCPT: 8.2µM*; Six1-Eya2 inh: inconclusive; IL1B secr inh: 27; TDP1 block: 1%; DT40 TDP1 CPT: 9.2µM*
